Experiments:
[1] = test system: Vero E6 infected with SARS-CoV-2; experiment: morphology score (similarity to uninfected cells); higher = more like uninfected cells; details: 24 h
[2] = test system: Vero E6 infected with SARS-CoV-2; experiment: SARS-CoV-2 infection rate relative to infected DMSO; higher = more infection, active = 60 or less; details: 24 h

Row | SMILES | morphology score [1] | SARS-CoV-2 infection rate [2]
1 | c1ccc(CN2CCC3(CCc4ccccc43)CC2)cc1 (10 µM) | 0.228 | 80.5% (inactive)
2 | c1cn2cc(-c3ccc4cn[nH]c4c3)nc(Nc3ccc(N4CCOCC4)cc3)c2n1 (10 µM) | 0.194 | 104% (inactive)
3 | N#CC(=C(/N)Sc1ccccc1N)/C(C#N)=C(/N)Sc1ccccc1N (10 µM) | -0.197 | 113% (inactive)
4 | Cc1c(CC(C)(C)C(=O)O)n(Cc2ccc(Cl)cc2)c2ccc(F)cc12 (10 µM) | -0.214 | 113% (inactive)
5 | Nc1ccc2cc3ccc(N)cc3nc2c1 [proflavine-hemisulfate] (0.833333 µM) | 0.26 | 80.5% (inactive)
6 | C[C@]12CC[C@H](O)C[C@H]1CC[C@@H]1[C@@H]2CC[C@]2(C)[C@@H](C3=CC(=O)OC3)CC[C@]12O [digitoxigenin] (0.833333 µM) | -0.0679 | 108% (inactive)
7 | O=C1OC2(c3ccccc31)c1cc(I)c(O)c(I)c1Oc1c2cc(I)c(O)c1I [erythrosine] (0.833333 µM) | 0.0913 | 116% (inactive)
8 | O=C1NC(=S)NC(=O)C1C(=O)Nc1ccccc1 [merbarone] (10 µM) | 0.103 | 99% (inactive)
9 | C/C(=C\C(N)C(=O)O)CP(=O)(O)O (configuration not stated) (10 µM) | 0.064 | 110% (inactive)
10 | COc1cnc(NS(=O)(=O)c2ccc(N)cc2)nc1 [sulfameter] (10 µM) | 0.131 | 111% (inactive)
11 | OCc1cncc(F)c1 [5-fluoro-3-pyridyl-methanol] (10 µM) | 0.135 | 102% (inactive)

— the supplement of paper PMC13380429
